From ChEMBL document CHEMBL4513216, “Probing the Open Global Health Chemical Diversity Library for Multistage-Active Starting Points for Next-Generation Antimalarials” (ACS Infect Dis, 2020)
Among all 69,000 compounds or so, about 8,600 (12%) showed an effect of 50% or more. For the sample, strong results were picked, then their nearest neighbours and some compounds at random.

Tested on: Plasmodium berghei
Assay: Screen against P. berghei liver stage (PbLuc), transformed with Luciferase, at 10uM
Assay type: functional, HepG2
Conditions: tested at 10 uM

SMILES | INHIBITION [%]
CCN(Cc1ccc2c(c1)OCCO2)C(=O)NC(C)Cn1cccn1 (stereo not given) | 45.7
COc1ccc2nnc(CCCC(=O)NCc3ccccc3F)n2n1 | -6.09
CC(C)NC(=O)c1cnc(Sc2nccn2C)c(Cl)c1 | 62.8
Cc1cc(C)c(C(=O)N(C)CCN(C)C(=O)OC(C)(C)C)[nH]1 | 11.4
COCCNC(=O)[C@H]1C[C@@H]2CCN(CCc3ccccc3)C[C@@H]2O1 | 22.9
CC(C)c1nnc2n1CCN(C(=O)c1cc3cc(F)ccc3[nH]1)C2 | 45.7
CN(C)C(=O)CN1C[C@H]2CC[C@@H](C1)N(C(=O)CCn1cncn1)C2 | 56.8
COc1cc2ncn(Cc3ncc[nH]3)c(=O)c2cc1OC | 64.1
O=C(NC[C@@H]1CCCO1)c1cc(Br)cnc1N1CCCCC1 | 20.4
c1ncc2c(n1)CN(c1ncnc3[nH]ccc13)CC2 | 32.7
Cc1cccc(-n2nnnc2C(C)(C)Nc2ccccc2C)c1 | 39.1
COc1cc(F)ccc1C(C(=O)O)N(C)CCN1CCCC1 (stereo not given) | 40.9
O=C(c1ccc[nH]1)N1CCc2nnc(Cn3cccn3)n2CC1 | 43.4
O=C(O)c1ccnc(-c2ccnc(N3CCC(F)(F)CC3)n2)c1 | 30.3
CCCc1nnc2sc(C3CCN(C4CCN(C)CC4)CC3)nn12 | 44.8
Cc1nn(C)c2c(NCc3cccnc3)nc(C(C)C)nc12 | -34
Cn1cccc1C(=O)N[C@@H]1CN(Cc2ccsc2)[C@@H]2COC[C@@H]21 | -37.4
CCS(=O)(=O)N1CCCC(n2nnn(-c3ccccc3)c2=O)C1 (stereo not given) | -8.5455
O=S(=O)(c1cccs1)N1CCCCC1c1ccn[nH]1 (stereo not given) | 29.3
Cc1cc(C2CCCN2Cc2nc3ccccc3o2)on1 (stereo not given) | -12.2
COC(=O)C(c1cc(F)ccc1F)N(C)C(=O)c1cnccn1 (stereo not given) | 48.4
Cc1cnccc1N1CCN(c2nccc(CCC(F)(F)F)n2)CC1 | 83.2
O=C1CSC(c2ccc(O)cc2)c2sccc2N1 (stereo not given) | 88.1
CCC[C@H]1CN(c2nccc(OC)n2)C[C@@H]1NS(=O)(=O)N(C)C | 56.6
CS(=O)(=O)N[C@H]1CCO[C@]2(CCN(CC3CCOCC3)C2)C1 | -44.4
CC(C)c1cc(NC(CO)CO)n2nccc2n1 | 33.2
Cc1nc(C)n(C2CCCN(C(=O)c3ccnc(N(C)C)c3)C2)n1 (stereo not given) | 14.4
Cc1ccc(CN2C[C@@H]3COC[C@H](C(=O)N4CCCCO4)[C@@H]3C2)o1 | 14.8
COc1ccc(-n2ncc(C(C)NCc3cnc(SC)nc3)c2C)cc1 (stereo not given) | 7.6
CC(NC(=O)CCCOc1ccc(F)cc1)c1nnc2n1CCC2 (stereo not given) | -12.2
